Hits are enriched below; roughly 12% of the tested compounds scored in any of these assays.
L3MBTL1 inh = L3MBTL1 (human) inhibition | Q9Y468 | AlphaScreen L3MBTL1–H3K9me1 peptide binding | Potency, µM (titrated, usually from 57.1 µM), hits mostly inhibitors | hit rate 0.66% among 230,000 | AID 485360; further: nearly all actives have a fitted effect of over 60% in size
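AlphaScreen proximity signal between nickel-chelate acceptor and streptavidin donor beads (final 10 ug/mL) reports binding of 50 nM L3MBTL1 to 75 nM biotin-H3 K9me1 peptide; complex incubated with compounds 30 min at room temperature; cefsulodin titration as control.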
HP1b chromo inh = inhibitors of HP1-beta chromodomain binding to methylated histone tails; AlphaScreen HP1-beta / biotin-H3K9me3 peptide binding; Potency, µM (doses to about 114 µM), actives largely listed as inhibitors; hit rate 0.56% among 390,000; AID 540317; further: nearly all actives have a fitted effect of over 70% in size
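Compound inhibition of the preformed complex between 50 nM HP1-beta and 50 nM biotinylated H3K9me3 peptide was read by AlphaScreen. Buffer was PBS pH 7.4 with 0.01% Tween-20. Incubations ran 30 min at room temperature, with 10 ug/mL donor/acceptor beads.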
Sfp PPTase inh = inhibitors of Bacillus subtilis Sfp phosphopantetheinyl transferase; Biochemical Sfp PPTase activity, qHTS; AID 1490; hit rate 3.5% among 310,000; Q9F4F7; Potency, µM, most hits filed as inhibitors;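 further: the enzyme is Sfp with the accession as filed and its product quenches rhodamine fluorescence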
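With Hepes-Na pH 7.6 buffer containing 10 mM MgCl2, Sfp (15 nM) modified BHQ-2-YbbR (12.5 uM) using rhodamine-CoA (5 uM). Two reads 30 minutes apart at 525/598 nm yielded each well's rate.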
BAZ2B block = blocks human BAZ2B; Q9UIF8; AlphaScreen BAZ2B-H3K14Ac peptide displacement; Potency, µM (series often up to 114 µM), actives largely listed as inhibitors; hit rate 4.4% among 360,000; AID 504333; further: nearly all actives have a fitted effect of over 60% in size
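AlphaScreen displacement: compounds (up to 110uM) incubated 30 min at room temperature with a preformed 50 nM BAZ2B/50 nM biotinylated H3K14Ac peptide complex in PBS pH 7.4 with Tween-20. Donor and acceptor beads at 10 ug/mL final added, 20 min light-protected before reading.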
G9a block = inhibitors of human histone lysine methyltransferase G9a. Q96KQ7. G9a H3K9 monomethylation, AlphaScreen, 2 h. Potency, µM (top dose mostly 102 µM), usual class: inhibitors. hit rate 8.8% among 350,000. AID 504332; further: nearly all actives have a fitted effect of over 75% in size
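Methyltransferase reactions run at room temperature for 2 h (20 nM enzyme, 500 nM biotin-H3K9 peptide, 20 uM SAM) after a 15 min compound preincubation; product detected by AlphaScreen beads and anti-H3K9me1 antibody.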
JMJD2A Tudor inh = inhibitors of human JMJD2A Tudor domain. O75164. AlphaScreen JMJD2A-Tudor / H3K4me3 peptide binding. Potency, µM (highest dose often 114 µM), usual class: inhibitors. hit rate 4.4% among 390,000; further: nearly all actives have a fitted effect of over 50% in size
Target sequence (O75164 whole entry, looked up, the tested form may be a part): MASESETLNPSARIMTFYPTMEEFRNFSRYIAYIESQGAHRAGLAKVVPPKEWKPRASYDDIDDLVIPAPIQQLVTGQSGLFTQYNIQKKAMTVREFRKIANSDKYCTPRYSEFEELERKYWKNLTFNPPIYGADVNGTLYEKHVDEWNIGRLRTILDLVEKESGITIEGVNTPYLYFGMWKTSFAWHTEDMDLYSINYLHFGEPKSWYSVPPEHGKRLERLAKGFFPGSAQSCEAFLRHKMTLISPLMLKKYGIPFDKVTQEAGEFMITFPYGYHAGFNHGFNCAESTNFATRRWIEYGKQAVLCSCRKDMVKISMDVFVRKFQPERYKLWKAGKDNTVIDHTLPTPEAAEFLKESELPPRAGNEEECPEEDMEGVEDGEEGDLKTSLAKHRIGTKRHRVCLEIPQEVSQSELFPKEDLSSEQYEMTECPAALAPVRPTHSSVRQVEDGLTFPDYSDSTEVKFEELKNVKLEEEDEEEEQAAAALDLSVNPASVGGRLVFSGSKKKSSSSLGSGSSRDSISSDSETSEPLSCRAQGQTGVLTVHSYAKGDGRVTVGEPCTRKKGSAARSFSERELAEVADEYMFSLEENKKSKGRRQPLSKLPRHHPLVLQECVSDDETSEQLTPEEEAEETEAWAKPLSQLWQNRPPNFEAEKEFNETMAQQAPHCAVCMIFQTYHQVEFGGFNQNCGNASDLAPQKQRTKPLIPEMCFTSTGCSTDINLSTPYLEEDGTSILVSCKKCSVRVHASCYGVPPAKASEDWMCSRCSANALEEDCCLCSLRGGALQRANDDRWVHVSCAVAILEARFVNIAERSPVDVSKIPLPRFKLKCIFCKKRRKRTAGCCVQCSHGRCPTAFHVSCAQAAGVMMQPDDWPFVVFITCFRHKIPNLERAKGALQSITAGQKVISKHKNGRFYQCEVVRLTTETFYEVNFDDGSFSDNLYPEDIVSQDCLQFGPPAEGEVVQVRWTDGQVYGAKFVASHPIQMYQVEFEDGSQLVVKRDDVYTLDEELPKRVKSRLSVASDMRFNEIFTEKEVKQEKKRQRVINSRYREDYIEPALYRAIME
Hits are given with their value; n = inactive; u = inconclusive; x = no result given; ! = a repeat was not active; [ ] = remark or other dose. The call rests on the fitted dose curve; in most records, active means well fitted curve in the direction sought with a large enough effect; inconclusive means small, poorly fitted or top-dose-only effect, or another doubt; inactive means no such curve, though single readings can be large; an effect the other way counts as inactive or inconclusive.

SMILES	L3MBTL1 inh	HP1b chromo inh	Sfp PPTase inh	BAZ2B block	G9a block	JMJD2A Tudor inh
CCOC(=O)c1c(C)[nH]c(O)c1C=Nc1ccc(Cl)cc1	n	u	u	n	50µM	n
N#Cc1c(-c2ccccc2)cc(-c2cccs2)nc1SCC(=O)O	x	n	56µM	n	8.9µM	n
Cc1ccc(CNC(=O)C2CCCN(S(=O)(=O)c3cccc4nonc34)C2)cc1 (centres undefined)	x	n	n	n	n	n
Cc1ccc(/C=C2/C(=N)N3N=C(CC(=O)N4CCCC4)SC3=NC2=O)o1	x	n	n	n	32µM	n
O=C(OCc1cc(=O)n2nc(C3CC3)sc2n1)c1ccc(NC(=O)c2ccccc2F)cc1	x	n	x	n	n	n
CC(=O)O[C@H]1[C@H](O)[C@H](Oc2c(O)c(C)c3c4c2[C@@H](C)CC[C@@H]4[C@@H](C)C[C@H]3C=C(C)C)O[C@@H](C)[C@H]1O	n	n	x	x	x	32µM
CC(=O)Nc1ccc(-c2csc(NC(=O)CC(NC(C)=O)c3ccccc3)n2)cc1 (centres undefined)	x	n	u	n	45µM	n
S=C(Nc1ccccc1)Nc1nccs1	n	n	u	n	27µM!	u
COc1c(Br)cc(/C=N/n2c(-c3ccccc3)n[nH]c2=S)c(O)c1Br	n	n	50µM	n	x	u
CN(C)/C=C/C(=O)c1ccc(Cl)c([N+](=O)[O-])c1	x	n	n	n	u	n
CCc1nc2sc3c(c2c(=O)n1CCO)CCC3	x	n	n	n	n	n
Cc1oc(C)c2c(=O)ccc3c(c12)OC(N)=C(C#N)C3c1ccc(F)cc1 (centres undefined)	28µM	u	u	56µM	u	n[11.4 µM]
O=C(O)c1ccc(N2Cc3ccccc3C2)cc1O	x	n	n	u	8.9µM	u
O=C(NC1CCCCC1)N1CCC(n2cnc3ccccc32)CC1	n	n	n	u	56µM	56µM
CCCCC(=O)N/N=C(/C)C1=C(C)C(C)(C)OC1=O	n	n	n	n	n	n
Cc1ccc(OCC(=O)N(Cc2ccc(Cl)cc2)Cc2ccco2)cc1C	x	n	x	n	n	n
Cc1ccccc1N/N=C/c1c(C)nc2ccccn12	x	n	n	u	35µM	u
CC1CCN(C(=O)c2[nH]cnc2C(=O)NCc2ccc(CNC(=O)OC(C)(C)C)cc2)CC1	n	n	x	n	n[2.33 µM]	n
COCCN(Cc1nc(-c2ccc(-c3ccccc3)cc2)oc1C)C(C)C	n	n	n	n	x	n
Cc1ccc(NC(=S)N(CCCN2CCOCC2)Cc2ccccn2)cc1Cl	n	n	32µM	n	n	n
Cc1ccc(/C=C/C(=O)c2ccc(O)cc2)cc1	n	n	n	n	n	n
CCN(c1ccccc1)S(=O)(=O)c1ccc(C(=O)Nc2nnc(-c3ccco3)o2)cc1	x	n	n	x	50µM	n
C#C[C@]1(O)CC[C@@H]2[C@H]3CCC4=CCCC[C@@H]4[C@@H]3CC[C@@]21C	x	x	n	x	n[21.5 µM]	x
Cc1ccc(S(=O)(=O)Cc2sc3ccccc3[n+]2C)cc1	x	n	n	50.1µM	44.7µM	22.4µM
CCN(c1ccccc1)S(=O)(=O)c1ccc(C(=O)N(CCN(C)C)c2nc3c(F)cc(F)cc3s2)cc1	x	x	n	n	45µM	x
SMILES	L3MBTL1 inh	HP1b chromo inh	Sfp PPTase inh	BAZ2B block	G9a block	JMJD2A Tudor inh
c1ccc(-c2ccccc2OCCN2CCOCC2)cc1	n	20µM	n	79.4µM	10µM	14.1µM
NC(=O)c1cc(NC(=O)c2cc(Br)c(Br)s2)cc(C(N)=O)c1	u	n	n	u	n	n
COc1ccc(CNC(=S)Nc2ccc(OC)cc2)cc1	n	n	n	n	n	n
Cc1ccc(C)c(NC(=O)c2cnc3n(c2=O)CCS3)c1	n	n	n	n	56µM	n
COC(=O)c1c(C)[nH]c(O)c1C=Nc1ccc(Oc2ccccc2)cc1	n	n	n	n	n	u
O=C1Cc2ccccc2C(=O)N1Cc1ccccc1	x	n	n	n	50.1µM	n[11.4 µM]
COc1ccc(N=N/C(=C\O)C(=O)c2ccco2)cc1	n	n	n	39.8µM	u	n[11.4 µM]
Nc1ncnc2c1ncn2[C@@H]1O[C@H](CNC(=O)[C@@H](N)CO)[C@@H](O)[C@H]1O	n	n	x	x	x	n
CCOC(=O)c1c2c3c(cccc3n(C)c1=O)C(=O)c1ccccc1-2	n[2.29 µM]	n	n	u	n[0.501 µM]	u
O=C(NCc1ccco1)c1ccc2c(c1)C(=O)c1ccccc1-2	x	n	11µM	n	u	n
COc1ccc(Cl)cc1NC(=O)CSc1nnc(Cc2ccc(C)cc2)c(=O)[nH]1	n	n	x	n	n	n
COc1cc2c(cc1OC)C(Cc1ccc(O)c(Oc3ccc(C[C@H]4c5cc(OC)c(OC)cc5CCN4C)cc3)c1)N(C)CC2 (some centres undefined)	n	x	x	x	x	x
O=C1Cc2ccccc2C(=O)N1c1ccccc1	x	n	n	n	n	n
CCOC(=O)/C(=N\Nc1ccc(Cl)cc1)Sc1nnc(-c2ccc(OC)cc2)n1C	n	n	n	u	10µM	n
COc1ccccc1-c1oc2ccccc2c1C#CCCO	n	n	x	50µM	n[0.501 µM]	u
O=C(Nc1ccccc1NC(=O)c1ccccc1Cl)c1ccccc1Cl	n	n	n	n	x	n
Oc1c(C=Nc2ccccc2Cl)[nH]c2ccccc12	n	n	u	n	8.91µM	u
CCCCONc1ncnc2nonc12	n	n	n	n	n	n
CCn1cc(Br)c(C(=O)Nc2sc3c(c2C(N)=O)CCCC3)n1	x	n	n	n	n	n
O=C(c1ccc(Cn2c(=S)[nH]c3ccc(N4CCOCC4)cc3c2=O)cc1)N1CCC(N2CCCCC2)CC1	n	n	n	n	40µM	n
CCOC(=O)COc1c(Cl)cc(/C=C2\N=C(C)OC2=O)cc1OC	x	n	x	x	x	n
O=C(NCc1ccco1)c1ccc(C(=O)NCc2ccco2)cc1	x	n	x	x	x	n
C=CCOC(=O)C1=C(C)N=c2s/c(=C3\C(=O)N(CC(=O)O)c4ccccc43)c(=O)n2C1c1ccc(OC)cc1 (centres undefined)	n	n	25µM	u	8.9µM	u
COc1ccc(S(=O)(=O)N(C(C)=O)c2ccc3oc(=O)sc3c2)cc1	n	n	10µM	n	7.1µM	u
CCCCC/C=C\C/C=C\C/C=C\CCCCCCC(=O)NC(C)C(=O)O (centres undefined)	x	x	n	x	x	x
SMILES	L3MBTL1 inh	HP1b chromo inh	Sfp PPTase inh	BAZ2B block	G9a block	JMJD2A Tudor inh
CCCNS(=O)(=O)c1ccc(CCC(=O)N2CCN(c3ccc(OC)cc3)CC2)cc1	x	n	n	n	u	n
CCCCC(=O)Nc1ccccc1C#N	n	n	n	n	n	n
Cc1cccc(CNc2ncnc3ccc(-c4ccccc4CN(C)C)cc23)c1	x	x	n	x	x	x
N#Cc1c(-c2ccccc2)cc(-c2ccco2)c(C#N)c1N	x	x	35.5µM	n	u	x
O=C(NCC1CCCO1)c1ccc2c(c1)N(Cc1ccccc1)C(=O)CS2 (centres undefined)	x	n	n	n	n	u
O=C(O)c1ccc(COc2ccccc2/C=C2\NC(=O)N(Cc3ccccc3)C2=O)cc1	n	u	n	n	u	25µM

Assay outcomes from PubChem.
